This is a sample that favours compounds with a hit; in the whole collection about 0.79% have one here.
phage Ecoli inh: E. coli growth loss with phage present; 0.26% of 360,000 active; growth absorbance; inhibition, % at 11.9 µM; in the data active means inhibition above about 11%
E coli growth-1: counter-screen for AddAB inhibitors: E. coli growth inhibition; E. coli V3065 growth, OD600 absorbance, 18 h; inhibition, % at 11.9 µM; 0.27% of 330,000 active; AID 449728;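 active means inhibition above the campaign's mean inhibition across all tested compounds plus 3 SD, cut at about 9.9% in these data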;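 further: uninfected addAB+ strain grown without phage in ampicillin broth; 0% = DMSO wells and 100% = ciprofloxacin 0.95 µg/ml wells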
AddAB inh: less growth of phage-infected E. coli with AddAB; E. coli expressing H. pylori AddAB, absorbance growth; inhibition, % at 11.9 µM; 0.29% of 330,000 active; AID 435030; in the data active means inhibition above about 12%;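 further: 0% = vehicle wells of infected cells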
E coli growth-2: E. coli growth inhibition; OD600 absorbance (test concentration not listed); Escherichia coli growth, OD600, 23 h; stronger effect = lower value; AID 1053175; 0.21% of 330,000 active;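 active means OD600 absorbance below the run mean of sample wells minus 3.6 SD, in any replicate, cut at about 0.56 in these data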
AI-2 QS modul: modulates the Vibrio harveyi AI-2 quorum sensing system; Vibrio harveyi JMH597 AI-2 luminescence/OD600 ratio, 9 h; stronger effect = lower value; strain lacks LuxN and CqsS sensors; 0 = neutral-control median; 0.4% of 300,000 active; activity change, % at 7.5 µM; in the data active means activity change below about -75%, passing the limit was not always enough;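 further: luminescence divided by OD600 gain over 9 h not by final OD600 alone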
Tat export inh: inhibitors of E. coli Tat protein transport | 0.036% of 340,000 active | AID 488895 | E. coli MC4100 TorA-mCherry Tat export, fluorescence | inhibition, % at 10 µM;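 active means mean replicate inhibition at least 50% and at least half of replicates individually reaching 50%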;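 further: exported cargo escapes ClpAP degradation while cytoplasmic cargo is degraded and loses fluorescence; 0% = median of neutral control wells and 100% = median of NaSCN control wells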
* marks the source's active call; other numbers are inactive results; u = inconclusive; x = no result shown.

SMILES | phage Ecoli inh | E coli growth-1 | AddAB inh | E coli growth-2 | AI-2 QS modul | Tat export inh
Cc1nc2ccccc2n1N=Cc1ccc([N+](=O)[O-])o1 | x | x | x | 0.29* | x | x
CC(=O)c1ccc(NC(=S)Nc2ccc(Br)c(Cl)c2)cc1 | 9 | 1 | 1 | 0.51* | 55 | -13
C=CCOc1c(Br)cc(C=C2NC(=S)N(C(C)=O)C2=O)cc1OC | x | x | x | 0.75 | x | x
CCOC(=O)C1=C(C)N=c2sc(=Cc3cc(OC)c(OC)c(OC)c3)c(=O)n2C1/C=C/c1ccccc1 (configuration not stated) | x | x | x | 0.74 | x | x
O=C(Cn1cnc([N+](=O)[O-])n1)N/N=C/c1cc(Cl)ccc1O | 2 | -1 | -1 | x | -84* | -13
O=C(NN=Cc1cccnc1)c1cccc(S(=O)(=O)Nc2cccc(Cl)c2)c1 | x | x | x | 0.71 | x | x
O=C1C2C3C=CC(CC3)C2C(=O)N1N=Cc1ccco1 (configuration not stated) | x | x | x | 0.69 | x | x
Oc1ccccc1Oc1ncc(Br)c(N2CCOCC2)n1 | 2 | -1 | 1 | 0.69 | 7 | -21
C=CCn1c(COc2ccccc2)nnc1SCC(=O)NN=Cc1cc(Cl)ccc1O | x | x | x | 0.76 | x | x
COc1ccc(N/C(N)=N/c2nc(C)cc(C)n2)cc1 | 5 | x | x | x | x | x
Cc1ccc(S(=O)(=O)N2C(c3cccc(C)c3)CC=C(C(=O)O)C2c2ccc(Cl)cc2)cc1 (configuration not stated) | x | x | x | 0.67 | x | x
Cc1ccccc1C(=O)Nc1ccc(C(=O)NN=Cc2ccc(O)cc2)cc1 | x | x | x | 0.69 | x | x
CCC1(c2ccccc2)NC(=O)N(CC(=O)NCc2ccc(OC)cc2)C1=O (configuration not stated) | 0 | -1 | 3 | 0.64 | -80* | 8
Cc1cc(NS(=O)(=O)c2ccc(NC(=O)COc3ccccc3Cl)cc2)no1 | 2 | -1 | 1 | 0.66 | -23 | -3
CCN(CC)c1ccc(/C=C/c2ccc3ccc(OC)cc3[n+]2CC)cc1 | 7 | 12* | 12 | 0.5* | 23 | -445
COc1ccc(C=NNS(=O)(=O)c2ccc(C)cc2)cc1COc1ccccc1[N+](=O)[O-] | x | x | x | 0.77 | x | x
COc1ccc(NC(=O)Nc2cccc([N+](=O)[O-])c2)cc1Cl | 6 | -1 | 2 | 0.52* | -28 | 2
CSc1nc2cc(Oc3cccc(Cl)c3Cl)c(Cl)cc2[nH]1 | 3 | 5 | 1 | 0.46* | 9 | -19
C#CCOCCOCCOCCNc1nc(N2CCN(C(=O)CCCCCCCCCCNC(=O)Cn3cc(CCCCCN)nn3)CC2)nc(N2CCN(C(=O)CCCCCCCCCCNC(=O)C(CCC(=O)O)n3cc(CCCCCN)nn3)CC2)n1 (configuration not stated) | x | x | x | 0.65 | x | x
CCOC(=O)N1CCN(Cc2ccccc2Cl)CC1 | -2 | -3 | -1 | 0.68 | x | -2
CC1(c2ccc(OC(F)F)cc2)NC(=O)N(CC(=O)Nc2ccccc2)C1=O (configuration not stated) | -1 | -1 | 4 | 0.7 | -91* | -5
COC(=O)c1ccc(-c2noc(CN(C)CC3CCCCO3)n2)cc1 (configuration not stated) | -1 | 3 | 0 | 0.68 | -2 | -8
COc1cc(C2OCC3C(c4ccc(O)c(OC)c4)OCC23)ccc1O (configuration not stated) | x | x | x | 0.67 | x | x
O=C(O)c1ccc(NN=Cc2ccc(-c3ccccc3Cl)o2)cc1 | x | x | x | 0.7 | x | x
CC(=O)c1cc(F)c(N2CCN(C(=O)c3ccco3)CC2)cc1C | 0 | 2 | 2 | 0.74 | 12 | -4
SMILES | phage Ecoli inh | E coli growth-1 | AddAB inh | E coli growth-2 | AI-2 QS modul | Tat export inh
Cc1cc(C)n(CC(O)Cn2c3ccc(Cl)cc3c3cc(Cl)ccc32)c(=O)n1 (configuration not stated) | 0 | -3 | -1 | 0.7 | 33 | 6
S=C(NCCNCc1ccccc1)NC1CCCCC1 | x | 98* | 98* | x | 42 | x
CN1CCC(NCCC(c2ccc(F)cc2)c2ccc(Cl)cc2)CC1 (configuration not stated) | 1 | x | x | 0.51* | 11 | 3
O=[N+]([O-])c1ccc(/C=C/C2=NN(c3ccccc3)C(c3ccco3)C2)o1 (configuration not stated) | 20* | x | x | 0.62 | u | -10
Cc1cccc(C(=O)ON=C(N)c2cccc([N+](=O)[O-])c2)c1 | x | x | x | 0.71 | x | x
Cc1[nH]n(-c2ccccc2)c(=O)c1C=NNC(=O)C(C)C | x | x | x | 0.68 | x | x
CC(C)c1ccc(NC(=O)COc2ccccn2)cc1 | 1 | 2 | 1 | 0.66 | -83* | 11
COc1ccc(/C=C/C(=O)NCC(=O)NN=Cc2cc(Br)ccc2OC)cc1 | x | x | x | 0.65 | x | x
CCOC(=O)C1C(=O)C=C(C=Cc2ccc(N(C)C)cc2)CC1c1ccccc1 (configuration not stated) | x | x | x | 0.73 | x | x
CN(C)CC(=O)c1c(N)n(Cc2ccccc2)c(=O)n(C)c1=O | -2 | 0 | 5 | 0.54* | 10 | -2
Cc1cccc(C)c1OCc1cc(C(=O)N(C)Cc2cc(C3CC3)n[nH]2)no1 | 0 | 1 | 4 | 0.64 | 34 | 3
Cc1cc2cc(CCNC(=O)c3ccc(Br)o3)c(=O)[nH]c2cc1C | 10 | 12* | 12 | 0.65 | -40 | -7
O=Cc1ccc2ccc3cccnc3c2n1 | 2 | 5 | 5 | 0.68 | 38 | -13
C/C=C1\NC(=O)[C@H](CC(N)=O)N(C)C(=O)C([C@@H](C)O)NC(=O)C(CCCc2ccc(OC)cc2)NC(=O)[C@H](C(C)C)NC(=O)/C(=C\C)NC(=O)[C@H](O)[C@@H](C[C@@H](O)CCCCCCC)NC(=O)[C@H](C)NC(=O)CN(C)C(=O)[C@H](CCC(N)=O)NC1=O (some centres not stated) | 1 | x | x | 0.52* | x | 12
Cc1ccc(NC(=O)CNCc2cccs2)cc1Br | 1 | 2 | 1 | 0.64 | -76* | -2
O=C1C(=O)c2cccnc2-c2ncccc21 | 101* | x | x | x | x | x
CC(C)(C)c1ccc(CNc2ccc([N+](=O)[O-])cn2)cc1 | 3 | -1 | 7 | 0.68 | -83* | 8
CCOC1OC(C(=O)O)=CC(c2ccc(C(F)(F)F)cc2)C1CCCO (configuration not stated) | x | x | x | 0.7 | x | x
CCCc1ccc(Oc2cn[nH]c2-c2ccc(O)c(C)c2O)cc1 | 0 | 5 | 5 | 0.65 | -94* | 3
